Screening results (PubChem)
Giardia kill – Small Molecules that selectively kill Giardia lamblia: qHTS | activity change, % at 7.66 µM, hits read low | AID 540267, 2011 | hit rate 0.15% among 340,000 | Giardia lamblia trophozoite viability; in the data active means activity change below about -80%; inconclusive means between about -30% and that limit;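 further: parasites exposed to compound for two days anaerobically before the ATP read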
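ATP-content bioluminescence gauges trophozoite survival. Cells (100/well) receive compound and incubate anaerobically for 48 hrs at 37 deg C; detection reagent follows for 15-30 min at room temperature.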
TDP1 inh – qHTS Assay for Inhibitors of Tyrosyl-DNA Phosphodiesterase (TDP1). Tyrosyl-DNA phosphodiesterase 1 (Homo sapiens), Q9NUW8. recombinant TDP1, AlphaScreen DNA substrate cleavage. Potency, µM (series often up to 130 µM), usual class: inhibitors. hit rate 0.28% among 350,000; further: nearly all actives have a fitted effect of over 40% in size
Target sequence (Q9NUW8 whole entry, looked up): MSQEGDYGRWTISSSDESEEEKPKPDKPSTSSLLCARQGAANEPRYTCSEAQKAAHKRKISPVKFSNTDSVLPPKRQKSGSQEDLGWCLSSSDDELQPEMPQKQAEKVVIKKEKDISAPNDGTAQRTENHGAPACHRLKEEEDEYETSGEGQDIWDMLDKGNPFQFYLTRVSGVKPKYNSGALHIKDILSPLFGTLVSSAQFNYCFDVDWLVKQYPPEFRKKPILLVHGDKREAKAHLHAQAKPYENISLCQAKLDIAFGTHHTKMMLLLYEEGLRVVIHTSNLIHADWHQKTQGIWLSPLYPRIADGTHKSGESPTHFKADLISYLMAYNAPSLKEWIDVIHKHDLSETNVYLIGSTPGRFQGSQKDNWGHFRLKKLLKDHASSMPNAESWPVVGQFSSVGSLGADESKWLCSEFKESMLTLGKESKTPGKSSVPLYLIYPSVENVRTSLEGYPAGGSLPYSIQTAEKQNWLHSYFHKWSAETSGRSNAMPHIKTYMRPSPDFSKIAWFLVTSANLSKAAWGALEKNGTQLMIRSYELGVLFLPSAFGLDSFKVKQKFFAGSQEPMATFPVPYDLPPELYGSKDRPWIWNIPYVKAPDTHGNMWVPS
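E. coli-derived human Tdp1, 1 nM final. Cpd preinc 15 min RT; substrate 15 nM final, 5 min RT; AS bead mix 10 ug/ml final, 10 min RT. Signal loss = tyrosine-FITC cleavage. No-enzyme wells = max signal.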
IL-1B inflam inh – qHTS for Inhibitors of Inflammasome Signaling: IL-1-beta AlphaLISA Primary Screen | THP-1 LPS/ATP IL-1B secretion, AlphaLISA, 16 h; active compounds read low | activity change, % at 57.5 µM | hit rate 4.7% among 360,000 | AID 743279, 2014; in the data active means activity change below about -50%; inconclusive means mostly about -30% to -49%
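Secreted IL-1B measured by AlphaLISA bead assay after 16 h compound exposure of THP-1 cells; compounds (final up to 57.5 uM) added 1 h before LPS (250 ng/mL) and ATP (1.25 mM) stimulation; lower signal means less secretion.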
TDP1 cell noCPT – qHTS for Inhibitors of human tyrosyl-DNA phosphodiesterase 1 (TDP1): qHTS in cells in absence of CPT. DT40 Tdp1-/- hTDP1 cells, no CPT, ATP luminescence, 48 h. Potency, µM (series often up to 46.2 µM), most hits filed as inhibitors. hit rate 15% among 420,000. AID 686978, 2013; further: nearly all actives have a fitted effect of over 55% in size
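Camptothecin absent (DMSO only). Human TDP1-complemented DT40 knockout cells, 400 cells/well, 37 °C for minimum 48 hr; ATP measured via CellTiter-Glo, 30 min dark incubation, luminescence.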
ELG1 DNA repair – qHTS screen for small molecules that inhibit ELG1-dependent DNA repair in human embryonic kidney (HEK293T) cells expressing luciferase-tagged ELG1; HEK293T ELG1-luciferase reporter, luminescence, 16 h; DNA damage induced by 5-fluorouridine; Potency, µM (top dose mostly 46.1 µM), hits mostly inhibitors; hit rate 2.3% among 330,000; AID 504467, 2011; further: nearly all actives have a fitted effect of over 55% in size
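In this reporter screen, reduction of luminescence relative to DMSO vehicle indicated activity. Compounds and 5-fluorouridine were added together to 2,000 cells per well, incubated for 16 hr at 37 °C, then developed with ONE-Glo.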
TDP1 cell CPT – qHTS for Inhibitors of human tyrosyl-DNA phosphodiesterase 1 (TDP1): qHTS in cells in presence of CPT | chicken DT40 Tdp1-/-;hTDP1 cells + 20 nM CPT, ATP luminescence, 48 h | AID 686979, 2013 | hit rate 12% among 420,000 | Potency, µM (doses to about 46.2 µM), usual class: inhibitors; further: nearly all actives have a fitted effect of over 55% in size
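Chicken DT40 Tdp1-/- cells complemented with human TDP1, 400 cells/well, exposed to compounds plus 20 nM camptothecin for at least 48 h at 37 C; viability read as ATP content by CellTiter-Glo luminescence.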
Of the large screens only hits and unclear results are named; the others gave an inactive call. A selection: hits, their analogues and other compounds. The true share with any hit is near 19%. Unless noted, the call rests on the fitted dose curve; in most records, active means well fitted curve in the direction sought with a large enough effect; inconclusive means small, poorly fitted or top-dose-only effect, or another doubt; inactive means no such curve, though single readings can be large; an effect the other way counts as inactive or inconclusive.

CC(C)Cc1nnc(NC(=O)CCC(=O)N2CCN(c3ccc(F)cc3)CC2)s1	none
CC(=O)NCCn1c(SCc2ccc(C)cc2)nc2ccccc2c1=O	TDP1 cell noCPT 21µM, ELG1 DNA repair inconclusive, TDP1 cell CPT 23µM
O=C(N/N=C(\c1ccccc1)c1ccccn1)c1cccc([N+](=O)[O-])c1	TDP1 cell noCPT 1µM, ELG1 DNA repair inconclusive, TDP1 cell CPT 1.2µM
O=C(O)c1cccc(Cn2c(Cl)c(/C=N/NC(=O)c3cccc(O)c3)sc2=O)c1	none
Cc1cccc(CSCCNC(=S)Nc2ccccc2)c1	IL-1B inflam inh inconclusive, TDP1 cell noCPT 18µM, ELG1 DNA repair inconclusive, TDP1 cell CPT inconclusive
C[C@@H](Oc1ccc(Oc2cnc3ccc(Cl)cc3n2)cc1)C(=O)O	none (no result: Giardia kill, IL-1B inflam inh, TDP1 cell noCPT, ELG1 DNA repair, TDP1 cell CPT)
Cc1nc2ccccc2c2oc(C(=O)N3CC(C)CC(C)C3)cc12 (configuration not stated)	TDP1 cell noCPT inconclusive, TDP1 cell CPT inconclusive
COc1ccc(N2CCN(C(CNC(=O)C(=O)NCc3ccc4c(c3)OCO4)c3ccco3)CC2)cc1 (configuration not stated)	ELG1 DNA repair 7.3µM, TDP1 cell CPT inconclusive
CC(C)Oc1ccc(C(=O)Nc2nonc2-c2ccc(OC(C)C)cc2)cc1	none (no result: Giardia kill, IL-1B inflam inh, ELG1 DNA repair)
COc1ccc2oc(-c3ccco3)cc(=O)c2c1	IL-1B inflam inh -62, TDP1 cell noCPT inconclusive, ELG1 DNA repair inconclusive, TDP1 cell CPT inconclusive
COc1ccc(-n2c(=O)c3ccccc3c3ccccc3c2=O)cc1	ELG1 DNA repair inconclusive
CCOC(=O)C1(CCOc2ccccc2)CCN(Cc2cc(OC)c3c(c2)OCO3)CC1	IL-1B inflam inh -60.5, TDP1 cell noCPT 11.6µM, ELG1 DNA repair inconclusive, TDP1 cell CPT 20.6µM (no result: TDP1 inh)
Cn1c2ccccc2c2cc(C(=O)N3CCOc4ccc(C(C)(O)CCn5cccn5)cc4C3)ccc21 (configuration not stated)	none (no result: Giardia kill, TDP1 inh, IL-1B inflam inh, ELG1 DNA repair)
